# Source: PubChem BioAssay (NCATS)
# Inconclusive results are not listed. Entries that show only a call come without a potency. Activity calls are given as the source filed them. Unless noted, calls follow the shape of the dose curve; as a rule, active = well fitted curve in the direction sought with a large enough effect; inconclusive = small, poorly fitted or top-dose-only effect, or another doubt; inactive = no such curve, though single readings can be large; an effect the other way counts as inactive or inconclusive.
# Columns and labels:
# [1] = qHTS assay to identify small molecule inhibitors of chordoma cells - UCH-1 (AID 1259355); also: nearly all actives have a fitted effect of over 55% in size; also: potency is read from the fitted curve at half-maximal effect
# Procedure, shortened: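 Screening used approved and investigational drugs in 15-point titration against 800 seeded cells per well. A fixed combination of auranofin with camptothecin, doxorubicin, rubitecan and topotecan followed compound addition, and growth was scored by CellTiter-Glo after 48hr.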
# [2] = qHTS assay to identify small molecule inhibitors of chordoma cells - UCH-2 (AID 1259356)
# [3] = P-glycoprotein substrates identified in KB-8-5-11 adenocarcinoma cell line, qHTS therapeutic library screen (AID 1346987); also: nearly all actives have a fitted effect of over 65% in size; also: potency is read from the fitted curve at half-maximal effect
# Procedure, shortened: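 In this qHTS, P-gp-rich KB-8-5-11 cells received library compounds across a concentration range. Viability was quantified by luminescence after 72 h at 37 degree C.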
# [4] = P-glycoprotein substrates identified in KB-3-1 adenocarcinoma cell line, qHTS therapeutic library screen (AID 1346986); also: nearly all actives have a fitted effect of over 60% in size
# Procedure, shortened: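 Viability by CellTiter-Glo after 72 h compound exposure at 37 degree C, 5% CO2. Cytotoxic call: curve class -1.1 to -2.4, maximum response >50%, AC50 < 10 uM, compared across KB-3-1 and P-gp-overexpressing KB-8-5-11.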
# [5] = qHTS profiling of the MIPE4 collection as inhibitors of Plasmodium falciparum (DD2) proliferation (Rep 2) (AID 743346; call rule not given here); details: P. falciparum Dd2 in erythrocytes, SYBR Green DNA, 72 h; at 28.5 µM (top of the series) unless noted
# Procedure, shortened: (§1)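 Parasite DNA was quantified by SYBR Green I fluorescence (ex 485, em 535 nm) after overnight lysis in saponin/Triton buffer at room temperature. Cultures at 0.3% parasitemia and 2.5% hematocrit were first exposed to compound for 72 h at 37 C; signals were normalised to artemisinin (0.29 uM) and vehicle wells.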
# [6] = qHTS profiling of the MIPE4 collection as inhibitors of Plasmodium falciparum (HB3) proliferation (AID 743347; call rule not given here); details: P. falciparum HB3 in erythrocytes, SYBR Green DNA, 72 h; at 28.5 µM (top of the series) unless noted
# Procedure, shortened: as §1
smiles,measurement,setting,value
CC1=C(/C=C/C(C)=C/C=C/C(C)=C/C=C/C=C(C)/C=C/C=C(C)/C=C/C2=C(C)C(=O)CCC2(C)C)C(C)(C)CCC1=O,Potency,[1],inactive
same,Potency,[2],inactive
same,Potency,[3],inactive
CC(NNC(=O)c1ccccc1)c1ccccc1 (stereo unspecified),Potency,[1],inactive
same,Potency,[2],inactive
Cc1cc(/C=C/c2ccc3cc(N(C)C)ccc3[n+]2C)c(C)n1-c1ccccc1,Potency,[1],5.01 µM (active)
same,Potency,[2],inactive
same,Potency,[3],inactive
C#C[C@]1(O)CC[C@H]2[C@@H]3CCC4=CCCC[C@@H]4[C@H]3C(=C)C[C@@]21CC,Potency,[1],inactive
same,Potency,[2],inactive
CCCCC(=O)N(Cc1ccc(-c2ccccc2-c2nn[nH]n2)cc1)[C@@H](C(=O)O)C(C)C,Potency,[1],inactive
same,Potency,[2],inactive
Nc1ccn([C@H]2CS[C@@H](CO)O2)c(=O)n1,Potency,[1],inactive
same,Potency,[2],inactive
Cc1ccccc1,Potency,[1],inactive
same,Potency,[3],inactive
CN1C(=O)CN2CCc3ccccc3C2c2cc(Cl)ccc21 (stereo unspecified),Potency,[1],inactive
same,Potency,[2],inactive
CO[C@@H]1[C@@H](O[C@@H]2O[C@H](C)[C@@H](O[C@H]3C[C@@](C)(O)[C@@H](OC(=O)CC(C)C)[C@H](C)O3)[C@H](N(C)C)[C@H]2O)[C@@H](CC=O)C[C@@H](C)C(=O)/C=C/C2OC2C[C@@H](C)OC(=O)C[C@H]1OC(C)=O (stereo partly specified),Potency,[1],inactive
same,Potency,[3],inactive
COC(=O)[C@H]1[C@H]2C[C@@H]3c4[nH]c5ccccc5c4CCN3C[C@H]2C[C@@H](OC(=O)c2cc(OC)c(OC)c(OC)c2)[C@@H]1OC,Potency,[1],10 µM (active)
same,Potency,[3],4.11 µM (active)
O=C(Nc1cccc(C(F)(F)F)c1)c1cc(Br)cc(Br)c1O,Potency,[1],12.6 µM (active)
same,Potency,[3],1.3 µM (active)
O=C(COc1ccc(Cl)cc1)OCCNC12CC3CC(CC(C3)C1)C2,Potency,[1],inactive
same,Potency,[2],inactive
C/C1=C2N=C(/C=C3N=C(/C(C)=C4\[N-][C@@](C)([C@@H]5N=C1[C@](C)(CCC(=O)NCC(C)OP(=O)(O)O[C@H]1[C@@H](O)[C@@H](n6cnc7cc(C)c(C)cc76)O[C@@H]1CO)[C@H]5CC(N)=O)[C@@](C)(CC(N)=O)[C@@H]4CCC(N)=O)[C@@](C)(CC(N)=O)[C@@H]\3CCC(N)=O)C(C)(C)[C@@H]/2CCC(N)=O.CC(=O)O.[Co] (stereo partly specified),Potency,[1],inactive
same,Potency,[4],inactive
same,Potency,[3],inactive
CC(C(=O)O)c1ccc(N2Cc3ccccc3C2=O)cc1 (stereo unspecified),Potency,[1],inactive
same,Potency,[3],inactive
CC(C)(C)C1(O)CCN2CC3c4ccccc4CCc4cccc(c43)C2C1 (stereo unspecified),Potency,[1],inactive
same,Potency,[2],inactive
CCCCCCCCCCCCCCCC(=O)OCC(COC(=O)CCCCCCCCCCCCCCC)OC(=O)CCCCCCCCCCCCCCC,Potency,[1],inactive
same,Potency,[2],inactive
same,Potency,[3],inactive
COc1ccc(CCNC[C@H](O)c2ccc(O)cc2)cc1OC,Potency,[1],inactive
same,Potency,[2],inactive
CC1(C)S[C@@H]2[C@H](NC(=O)C(N)c3ccccc3)C(=O)N2[C@H]1C(=O)OC1OC(=O)c2ccccc21 (stereo partly specified),Potency,[1],inactive
same,Potency,[2],inactive
Nc1ncnc2c1ncn2[C@@H]1O[C@H](COP(=O)(O)OP(=O)(O)OP(=O)(O)O)[C@@H](O)[C@H]1O,Potency,[1],inactive
same,Potency,[2],inactive
CCNC(=O)[C@@H]1CCCN1C(=O)[C@H](CCCN=C(N)N)NC(=O)[C@H](CC(C)C)NC(=O)[C@@H](Cc1c[nH]c2ccccc12)NC(=O)[C@H](Cc1ccc(O)cc1)NC(=O)[C@H](CO)NC(=O)[C@H](Cc1c[nH]c2ccccc12)NC(=O)[C@H](Cc1cnc[nH]1)NC(=O)[C@@H]1CCC(=O)N1,Potency,[1],31.6 µM (active)
same,Potency,[3],8.2 µM (active)
O=C(Nc1ccc(Br)cc1)c1cc(Br)c(Br)s1,Potency,[1],inactive
same,Potency,[2],inactive
CCOC(=O)C1=C(C)NC(C)=C(C(=O)OCC)C1c1ccccc1C=CC(=O)OC(C)(C)C,"parasite growth, % of control (lower = inhibition)",[5],19.9%
same,"growth, % of control",[6],11.8%
same,Potency,[1],inactive
same,Potency,[2],inactive
CNc1cc(OC)c(C(=O)N[C@H]2CCN(Cc3ccccc3)[C@H]2C)cc1Cl,Potency,[1],inactive
same,Potency,[2],inactive
COc1ccc2c3c1O[C@H]1C[C@@H](O)C=C[C@@]31CCN(C)C2,Potency,[1],inactive
same,Potency,[4],inactive
same,Potency,[3],inactive
Nc1c(N=Nc2ccc(-c3ccc(N=Nc4cc(S(=O)(=O)O)c5ccccc5c4N)cc3)cc2)cc(S(=O)(=O)O)c2ccccc12,Potency,[1],inactive
same,Potency,[3],inactive
C#C[C@]1(O)CC[C@H]2[C@@H]3CCC4=C/C(=N/O)CC[C@@H]4[C@H]3CC[C@@]21CC,Potency,[1],inactive
same,Potency,[3],5.8 µM (active)
C[C@]12C=CC(=O)N[C@@H]1CC[C@@H]1[C@@H]2CC[C@]2(C)[C@@H](C(=O)Nc3cc(C(F)(F)F)ccc3C(F)(F)F)CC[C@@H]12,Potency,[1],inactive
same,Potency,[3],inactive
